From PubChem BioAssay AID686978 (National Center for Advancing Translational Sciences (NCATS), 2013)
The whole screen tested about 420,000 compounds, of which about 64,000 (15%) were called active. Another 27% or so got no clear call; they are omitted. The call rests on the fitted dose curve; in most records, active means well fitted inhibition curve with a large enough effect; inconclusive means small, poorly fitted or top-dose-only effect; inactive means flat fitted curve, though single readings scatter. These entries were drawn from the full list. Entries that show only a call come without a potency.
Potency means the concentration at half of the fitted maximal effect.

Assay: qHTS for Inhibitors of human tyrosyl-DNA phosphodiesterase 1 (TDP1): qHTS in cells in absence of CPT; further: nearly all actives have a fitted effect of over 55% in size
Details: DT40 Tdp1-/- hTDP1 cells, no CPT, ATP luminescence, 48 h; activity change, negative = growth inhibition: at 46.2 µM (top of the series)
Method in brief: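 Compound effects on proliferation are scored in DT40 Tdp1-/-;hTDP1 cells in the absence of CPT. ATP levels (CellTiter-Glo luminescence) are recorded after a ≥48 hr, 37 °C incubation.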
With `COc1ccc(NC(=O)Nc2ccc3c(c2)C(=O)N([C@H](C)CO)C[C@H](C)[C@@H](CN(C)C(=O)Nc2ccc4c(c2)OCO4)O3)cc1` the Potency was “inactive”.
For `CN1C=CC=C/C1=C1\SC(=S)N(Cc2ccccc2)C1=O`, the Potency was “inactive”.
For `CCOC(=O)c1ccc(N2C(=O)CC(N(C)Cc3ccccc3)C2=O)cc1` (stereo not given), the Potency was “inactive”.
In the case of `O=C(CN(C(=O)CNC(=O)c1cccs1)c1cccc(F)c1)NC1CCCCC1`, the Potency is reported as “inactive”.
In the case of `CCc1cccc(NC(=O)c2cc(-c3ccccc3)n[nH]2)c1`, the Potency is reported as “inactive”.
With `COC(OC)c1ccnc(SCc2ccccc2Cl)n1` the Potency was “inactive”.
With `C/C(COc1ccccc1)=N\NC(=O)c1nnn(-c2nonc2N)c1-c1ccc(C)cc1` the Potency was “inactive”.
With `Cc1ccc2nc(-c3cccnc3)c(NC3CCCC3)n2c1` the Potency was 20.6 µM (active).
With `COc1ccccc1C(=O)NCCC(=O)NC1=NCCS1` the Potency was “inactive”.
With `COC(=O)CCSc1nccn1Cc1ccccc1` the Potency was “inactive”.
In the case of `Cc1ccc(/C=N/NC(=O)CSc2nc3ccccc3o2)cc1`, the Potency is reported as 23.1 µM (active).
With `CC(CC(=O)Nc1ccccc1)n1ccnc1` (stereo not given) the Potency was “inactive”.
For `COc1ccc(NS(=O)(=O)c2cccc(C(=O)NCCc3ccc(S(N)(=O)=O)cc3)c2)cc1`, the Potency was “inactive”.
In the case of `CCCCCNC(=O)C1c2ccccc2Oc2ccccc21`, the Potency is reported as “inactive”.
In the case of `O=c1[nH]n(-c2ccc([N+](=O)[O-])cc2)c(=O)c2ccccc12`, the Potency is reported as “inactive”.
For `COC(=O)C1NN=C(C(=O)c2ccc(Br)cc2)C1c1cccc(Br)c1` (stereo not given), the Potency was “inactive”.
In the case of `COC(=O)C[C@@H]1C=C[C@@H](NC(=O)c2cccnc2)[C@@H](CO)O1`, the Potency is reported as “inactive”.
In the case of `CC(OC(=O)CNC(=O)c1ccc(Cl)c([N+](=O)[O-])c1)C(=O)NCc1ccco1` (stereo not given), the Potency is reported as “inactive”.
For `COc1ccccc1C(=O)N/C(=C/c1ccco1)C(=O)Nc1ccc(C(=O)O)cc1`, the Potency was “inactive”.
In the case of `CCOC(=O)c1c(NC(=O)c2ccc(S(=O)(=O)N3CCCC(C)C3)cc2)sc2c1CCN(C(C)C)C2` (stereo not given), the Potency is reported as 10.3 µM (active).
In the case of `Cc1ccc(NC(=O)c2ccc(Oc3ncccn3)cc2)cc1`, the Potency is reported as “inactive”.
In the case of `Cc1ccccc1C(=O)O`, the Potency is reported as “inactive”.
For `CC(C)N(C(=O)Cn1cc(SCC(=O)N2CCCC2)c2ccccc21)C(C)C`, the Potency was “inactive”.
For `COc1cccc(C(=O)NCCS(=O)(=O)NCC2CCCO2)c1` (stereo not given), the Potency was “inactive”.
In the case of `C/C(=N\NC(=O)c1ccc2ccccc2c1)c1cccnc1`, the Potency is reported as “inactive”.
With `O=C(CN1CCN(c2ccc(F)cc2)CC1)Nc1ccccc1` the Potency was “inactive”.
With `Cc1cccc(C)c1NC(=O)CN1C(=O)C(C)Oc2ccccc21` (stereo not given) the Potency was “inactive”.
For `Cc1c(O)cc2c(c1C)O[C@](C)(CCC[C@H](C)CCC[C@H](C)CCCC(C)C)CC2`, the Potency was “inactive”.
With `CCOC(=O)C1CCN(CC(=O)Nc2ccc(OC)c(S(=O)(=O)N3CCCCC3)c2)CC1` the Potency was “inactive”.
For `O=C1CC(c2ccccc2)CC2=C1C(c1ccco1)n1nc(C(F)(F)F)nc1N2` (stereo not given), the Potency was 14.1 µM (active).
For `CC(C)c1ccc(CC(=O)N2CCC2(C)C(=O)NS(=O)(=O)c2ccc(C(C)(C)C)cc2)cc1` (stereo not given), the Potency was “inactive”.
With `COc1ccc(NC(=O)/C(C#N)=C\c2cc(OC)c(OCc3ccc(C(=O)O)cc3)cc2Br)cc1` the Potency was “inactive”.
For `CCC(=O)Nc1sc(C(=O)Nc2ccccc2)c(C)c1C(=O)OC`, the Potency was “inactive”.
For `COc1cc2c(cc1OC)C(COc1ccc(F)cc1)N(C(=O)c1ccccc1F)CC2` (stereo not given), the Potency was 16.4 µM (active).
For `Cc1c(Cl)cccc1NC(=O)[C@@]1(CC(=O)O)CC(/C=C/c2ccccc2)=NO1`, the Potency was “inactive”.
For `CCCc1ccc(-c2c(C)sc(NC(=O)c3ccnn3C)c2C#N)cc1`, the Potency was 20.6 µM (active).
In the case of `CCOc1ccccc1C(=O)NCC(c1ccc(N(C)C)cc1)N1CCCC1` (stereo not given), the Potency is reported as “inactive”.
For `O=C(c1[nH]ncc1-c1ccc(Cl)cc1)C1CO1` (stereo not given), the Potency was 4.61 µM (active).
In the case of `COc1cc(COCC(O)CN2CCN(Cc3ccc4c(c3)OCO4)CC2)cc(OC)c1OC` (stereo not given), the Potency is reported as “inactive”.
With `Nc1nc(SCC(=O)N2CCN(S(=O)(=O)c3ccc(Cl)cc3)CC2)n[nH]1` the Potency was “inactive”.
With `COc1cccc2cc(C(C)N(CCCN3CCOCC3)C(=O)Nc3ccc(Cl)cc3)oc12` (stereo not given) the Potency was 23.1 µM (active).
In the case of `CN(Cc1cn(Cc2ccc(C(F)(F)F)cc2)nn1)C1CN(Cc2cn(Cc3ccc(C(F)(F)F)cc3)nn2)S(=O)(=O)C1` (stereo not given), the Potency is reported as 4.61 µM (active).
With `Cc1noc(C)c1CSc1nnc2ccc3ccccc3n12` the Potency was “inactive”.
In the case of `CC(=O)OCc1cc(=O)n(C)c(=O)n1C`, the Potency is reported as “inactive”.
With `CCC(CC)C(=O)N1CCN(c2cccc(C)c2C)CC1` the Potency was 11.6 µM (active).
In the case of `O=C(Nc1ccc2c(c1)OCCO2)c1ccoc1`, the Potency is reported as “inactive”.
With `CC1Cc2ccccc2N1C(=O)CSc1nnc(C2CC2)n1C` (stereo not given) the Potency was “inactive”.
In the case of `CCOC(=O)N1CCC(NC(=O)C(C)n2c3ccccc3c3cnn(C)c(=O)c32)CC1` (stereo not given), the Potency is reported as “inactive”.
In the case of `O=C(NCCN1CCOCC1)c1ccc2c(c1)ncn2C1CCCC1`, the Potency is reported as “inactive”.
With `CCn1nnnc1SCC(=O)Nc1ccc(N(C)C)cc1` the Potency was “inactive”.
With `C/C(=N\N1CCN(Cc2ccc(C)cc2)CC1)c1ccco1` the Potency was “inactive”.
For `C=CCC(CC=C)(C(N)=O)c1ccccc1`, the Potency was “inactive”.
With `CCc1ccc(C(=O)NC(=S)Nc2ccccc2N2CCOCC2)cc1` the Potency was “inactive”.
With `c1ccc2cc3c(NCCN4CCOCC4)ccnc3cc2c1` the Potency was 20.6 µM (active).
For `COc1cc(OC)cc(C(=O)NNC(=O)CCOc2ccccc2OC)c1`, the Potency was “inactive”.
For `COc1ccc(S(=O)(=O)N(C)CC(=O)N2CCCC2)cc1Cl`, the Potency was “inactive”.
In the case of `Cc1ccc(Nc2cc(=O)n(C3CCCCC3)c(=O)[nH]2)cc1C`, the Potency is reported as “inactive”.
In the case of `Cc1ccccc1NC(=O)CCNS(=O)(=O)c1ccc2[nH]c(=O)oc2c1`, the Potency is reported as “inactive”.
In the case of `O=C(COC(=O)COc1ccccc1F)Nc1cccc(S(=O)(=O)N2CCCCC2)c1`, the Potency is reported as “inactive”.
In the case of `CC1CN(CC(=O)NC(C)c2ccccc2)CC(C)O1` (stereo not given), the Potency is reported as “inactive”.
In the case of `CC1(C)CC(=O)C=C(NCCN2CCNCC2)C1`, the Potency is reported as “inactive”.
For `COc1ccc(C(=O)OCC(=O)Nc2cc(C)on2)cc1F`, the Potency was “inactive”.
In the case of `CCCCCOC(=O)c1ccc(N2C(=O)C3C4C=CC(C4)C3C2=O)cc1` (stereo not given), the Potency is reported as “inactive”.
With `CN(C)C(=O)c1ccc(-c2cncnc2Nc2ccccc2)cc1` the Potency was “inactive”.
With `N#Cc1nc(COc2ccc(Cl)cc2)oc1N1CCCC1` the Potency was “inactive”.
In the case of `CCCCN(C(=O)COc1ccc(NC(C)=O)cc1)C1CCS(=O)(=O)C1` (stereo not given), the Potency is reported as “inactive”.
With `Cc1ccccc1C(=O)NCCN=C1NS(=O)(=O)c2ccccc21` the Potency was “inactive”.
With `CCOC(=O)c1c(NC(=O)/C(C#N)=C/c2ccccc2)sc2c1CCC2` the Potency was “inactive”.
With `Cc1ccc(Cc2c(C)nc3nc(SCC(=O)NCCN4CCOCC4)nn3c2C)cc1` the Potency was “inactive”.
With `CNC[C@@H]1Oc2c(NS(C)(=O)=O)cccc2C(=O)N([C@@H](C)CO)C[C@H]1C` the Potency was “inactive”.
In the case of `CCCCOc1ccc(NC(=O)[C@@H]2CCCN2C(=O)C2CCN(S(=O)(=O)c3ccc(C)cc3)CC2)cc1`, the Potency is reported as “inactive”.
For `COc1cc(NS(=O)(=O)c2ccc(NC(=O)c3ccc([N+](=O)[O-])cc3)cc2)ncn1`, the Potency was “inactive”.
With `O=C1c2ccccc2C(=O)N1CCCc1nc(-c2ccccc2)no1` the Potency was “inactive”.
With `COc1ccc(N2CCN(Cc3nnc(-c4ccccc4)o3)CC2)cc1` the Potency was “inactive”.
For `Cc1ccc(C)c(N2CCN(C(=O)CCc3c(C)nc4c(c3C)c(=O)n(C)c(=O)n4C)CC2)c1`, the Potency was “inactive”.
In the case of `O=S(=O)(c1cccc(-c2nnc3n2CCCCC3)c1)N1CCOCC1`, the Potency is reported as “inactive”.
In the case of `CCc1ccc2oc(-c3ccc(C)c(NC(=O)/C=C/c4ccco4)c3)nc2c1`, the Potency is reported as 18.4 µM (active).
For `COc1ccc(NC(=O)c2sc3nc(C)nc(N4CCN(c5ccccn5)CC4)c3c2C)c(OC)c1`, the Potency was 11.6 µM (active).
For `CCOC(=O)[C@]12CCCC=C1N(CCC1=CCCCC1)C(=O)[C@H](CC(=O)N1CCOCC1)C2`, the Potency was 16.4 µM (active).
With `Cc1cc(C)c(C(=O)CSc2nc(C)cc(=O)[nH]2)c(C)c1` the Potency was “inactive”.
With `CCOC(=O)N1CCN(C(=O)c2ccc(CN(c3ccc(C)c(C)c3)S(C)(=O)=O)cc2)CC1` the Potency was 23.1 µM (active).
With `Cc1cc(NC(=O)CSc2nnnn2-c2ccc(F)cc2)no1` the Potency was “inactive”.
With `O=C(/C=C/c1ccc(Cl)cc1)N1CCN(c2ccccc2[N+](=O)[O-])CC1` the Potency was “inactive”.
For `COc1cc(/C=N\NC(=O)c2nonc2N)c(OC)cc1Br`, the Potency was 29.1 µM (active).
In the case of `O=C(CC1Sc2ccccc2NC1=O)NNc1ccc(Cl)c(Cl)c1` (stereo not given), the Potency is reported as 11.6 µM (active).
In the case of `Cc1ccccc1-n1cc(CNC(=O)C2CCC(=O)N(C3CC3)C2)cn1` (stereo not given), the Potency is reported as “inactive”.
With `COc1ccc(-n2c(SCC(=O)Nc3ccc(Cl)c(C)c3)nc3n[nH]c(C)c3c2=N)cc1` the Potency was 9.2 µM (active).
With `COC(=O)c1c(C)[nH]c(C(=O)NCCc2ccc(S(N)(=O)=O)cc2)c1C` the Potency was “inactive”.
In the case of `Cc1ccc(-c2nnc3c4ccccc4c(C)nn23)cc1NC(=O)c1cccc(Br)c1`, the Potency is reported as “inactive”.
In the case of `CC(=O)c1nn(-c2ccc(C)cc2)cc1C(=O)c1cccc(Br)c1`, the Potency is reported as “inactive”.
In the case of `O=C(NCCN=C1NS(=O)(=O)c2ccccc21)c1ccc(S(=O)(=O)N2CCOCC2)cc1`, the Potency is reported as “inactive”.
With `CC(C)[C@H]1CC[C@@H](C)C[C@H]1O` the Potency was “inactive”.
For `COc1cc([N+](=O)[O-])ccc1NC(=O)COC(=O)CCOc1ccc(C)cc1`, the Potency was 6.51 µM (active).
For `CC1CCN(C(=O)CSc2nnc(-c3ccco3)n2N)CC1`, the Potency was “inactive”.
In the case of `Cc1ccc(N2CC(NC(=O)Cc3cccs3)CC2=O)cc1` (stereo not given), the Potency is reported as “inactive”.
With `CN(C)S(=O)(=O)c1ccc(C(=O)NCC2(N3CCOCC3)CCCCC2)cc1` the Potency was “inactive”.
For `COc1ccc(O)c(C(=O)c2cnc3onc(C(C)C)c3c2)c1`, the Potency was “inactive”.
With `O=C(CN1C(=O)/C(=C\c2ccccc2F)SC1=S)Nc1nc2ccccc2s1` the Potency was “inactive”.
In the case of `CCOC(=O)C1CCN(C(=O)Nc2cccc(OC)c2)CC1`, the Potency is reported as “inactive”.
With `COCCNC(=S)Nc1cc(S(=O)(=O)N2CCOCC2)ccc1N1CCCCC1` the Potency was 16.4 µM (active).
